In the library only some 5.7% were active in any assay of this set; here they are far more common.
GLP-1R inv ag: inverse agonists of human GLP-1 receptor. P43220. HEK293 GLP-1R CRE-luciferase, luminescence, 24 h; GLP-1R form is constitutively active. Potency, µM (highest dose often 38.3 µM), without a hit: top-dose activity change, negative = inhibition, actives largely listed as inhibitors. 410,000 tested, 1.6% active. AID 624417; note: potency is the fitted concentration of half-maximal effect; % is set by controls: 0 for no effect and ±100 for the full control effect; nearly all actives have a fitted effect of over 55% in size
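HEK293 cells stably co-expressing constitutively active GLP-1R and a cAMP-responsive luciferase reporter were seeded in DMEM with 10% Nu serum, given compounds after 12 h, and incubated 24 h at 37 deg C. Luminescence was then read.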
HEK293 tox: cytotoxic in the GLP-1 receptor inverse agonist counter-screen. HEK293 cAMP-luciferase reporter cells, luminescence, 24 h. Potency, µM (highest dose often 38.3 µM), for inactives: at the highest dose activity change, negative = inhibition, actives largely listed as inhibitors. 410,000 tested, 0.13% active;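 note: loss of luciferase light is scored as toxicity; potency is the fitted concentration of half-maximal effect; % is set by controls: 0 for no effect and ±100 for the full control effect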
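Here, cytotoxicity is scored as loss of luminescence. The MLSMR collection was tested on cells seeded in medium containing 10% Nu serum, with a 24 hr compound exposure preceded by 12 hours of culture.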
D3 ag: agonists of human D3 dopamine receptor; P35462; D3R DiscoveRx beta-arrestin cells, luminescence, 90 min; max activation, %; 410,000 tested, 0.58% active; AID 652048; in the data active = max activation above about 30%; note: 0% is about no effect
Target sequence (P35462 whole entry, looked up): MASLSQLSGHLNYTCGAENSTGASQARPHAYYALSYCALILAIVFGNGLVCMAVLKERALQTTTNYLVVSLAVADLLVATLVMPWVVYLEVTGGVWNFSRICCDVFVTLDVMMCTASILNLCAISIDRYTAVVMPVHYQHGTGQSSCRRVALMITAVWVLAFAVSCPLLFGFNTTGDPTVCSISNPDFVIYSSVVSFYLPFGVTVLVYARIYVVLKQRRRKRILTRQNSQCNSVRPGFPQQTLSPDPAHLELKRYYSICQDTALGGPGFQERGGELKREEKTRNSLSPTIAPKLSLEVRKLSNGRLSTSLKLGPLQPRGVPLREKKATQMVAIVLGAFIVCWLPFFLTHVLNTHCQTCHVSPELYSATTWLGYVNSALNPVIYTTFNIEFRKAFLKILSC
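Agonist mode: compounds and dopamine controls were applied to plated cells for 90 min at 37 degrees C after an overnight attachment at 1500 cells/well. Luminescent read-out followed 30 - 60 minutes at room temperature with DiscoveRx detection reagent.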
D3 antag: blocks the human D3 dopamine receptor. D3R cells, DiscoveRx beta-arrestin luminescence, antagonist mode; active compounds read low. max response, negative = inhibition, %. 360,000 tested, 2.5% active. AID 652054; in the data active = max response below about -50%; inconclusive = no clear call, values can overlap the other calls; note: % is set by controls: 0 for no effect and ±100 for the full control effect
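Cells plated overnight at 1500 cells/well, then exposed to library compounds with dopamine controls for 90 minutes at 37 degrees C. DiscoveRx reagent added for 30–60 minutes at room temperature; luminescence read, quantitative HTS format.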
GLP1R ag: agonists of human GLP-1 receptor; P43220; HEK293 GLP-1R CRE-luciferase, luminescence, 4-6 h; cells express a hypersensitive GLP-1R form; Potency, µM (top dose mostly 45.6 µM), for the others: at the highest dose activation, most hits filed as activators; 380,000 tested, 0.007% active; note: potency is the fitted concentration of half-maximal effect; % of control where 0% means no effect
ClpP mod: qHTS Assay for Activators of ClpP. ATP-dependent Clp protease proteolytic subunit (Bacillus subtilis (strain 168)), P80244. purified B. subtilis ClpP, FRET peptide cleavage, 20 min. Potency, µM (doses to about 57.5 µM), without a hit: at the highest dose activity change, negative = active. 340,000 tested, 1.9% active. AID 651965, 2013; active = well fitted falling curve with a large enough effect; inconclusive = small, poorly fitted or top-dose-only effect; inactive = no such curve, though single readings can be large or run the other way; note: potency is the fitted concentration of half-maximal effect; the source files actives as falling curves though it sought activators and does not explain the sign; nearly all actives have a fitted effect of over 65% in size
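Purified B. subtilis ClpP, 10 microg/mL final in Tris/HCl pH8 with KCl, BSA, glycerol and Tween-20, cleaved an Abz/nitrotyrosine-quenched decapeptide. Fluorescence (ex 320, em 430) was read at 0 and 20 min at room temperature. Delta was normalized to 5.8 microM ADEP and DMSO/no-enzyme controls.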
* hit, by the source's call; ? = inconclusive; . = no result shown; [ ] = dose if it differs, or a comment. Unless noted, calls come from the whole dose curve; as a rule, active = well fitted curve in the direction sought with a large enough effect; inconclusive = small, poorly fitted or top-dose-only effect, or another doubt; inactive = no such curve, though single readings can be large; an effect the other way counts as inactive or inconclusive.

SMILES	GLP-1R inv ag	HEK293 tox	D3 ag	D3 antag	GLP1R ag	ClpP mod
Oc1c(Br)cc(Br)cc1CNc1cccc2cccnc12	?	-18%	-3	-58*	-1%	-3%
Cc1ccccc1NC(=O)CSc1nnc(-c2ccoc2C)n1CCc1ccccc1	?	-15%	-4	-23	1%	1%
O=C(Cc1ccc(Br)cc1)Nc1ccccc1Sc1ccccc1	10µM*	-1%	-1	19	-1%	-1%
CCNC(=O)c1c(O)c2ccccc2[nH]c1=O	10µM*	136%	-9	-3	4%	25µM*
CCc1nc2ccc(C(=O)NCCCn3ccnc3)cn2c1N(C)Cc1nccs1	18%	-3%	-1	13	4%	-4%
O=C(COc1coc(CN2CCc3ccccc3C2)cc1=O)N1CCOCC1	27%	7%	-4	-7	1%	28µM*
COc1ccc(-c2n[nH]c(=S)o2)c(OC)c1	2%	10%	-6	-9	1%	25µM*
CN(C)C(=O)NC1c2ccccc2-c2ccccc21	13%	5%	-1	-4	8%	1%
CCOc1ccccc1NC(=O)CSc1ncc(S(=O)(=O)c2ccc(C)c(C)c2)c(N)n1	-9%	-1%	4	.	2%	-2%
O=C(c1ccc(NC2=NC3CS(=O)(=O)CC3S2)cc1)N1CCN(c2ccc(F)cc2)CC1 (stereo not drawn)	8%	-13%	5	-7	-4%	-2%
COC(=O)[C@]12CCCCC=C1N(Cc1ccc(Cl)cc1Cl)C(=O)[C@H](CC(=O)N1CCN(C(=O)c3ccco3)CC1)C2	?	1%	3	3	2%	-2%
CCCCN(C(=O)c1ccc(S(=O)(=O)N(C)c2ccccc2)cc1)c1c(N)n(CCC)c(=O)[nH]c1=O	0%	15%	0	-4	-1%	-2%
COc1cccc(C(NC(C)=O)c2nc(-c3cccc(C(=O)O)c3)cs2)c1 (stereo not drawn)	36%	4%	-10	0	-5%	-1%
Cc1ccc(C2CC(C(F)(F)F)n3nc(C(=O)Nc4c(C)n(C)n(-c5ccccc5)c4=O)cc3N2)cc1 (stereo not drawn)	?	9%	-3	-7	2%	.
O=C(Nc1ccccc1N1CCCCC1)C1CCN(S(=O)(=O)c2cccc(C(F)(F)F)c2)CC1	11µM*	-6%	4	-1	-5%	-3%
NS(=O)(=O)c1ccc(CCNC(=O)CSc2nc3c(sc(=S)n3-c3ccccc3)c(=O)[nH]2)cc1	9%	1%	-9	12	3%	0%
COc1cc(OC)c(NC(=O)N2CCN3CCCCC3C2)cc1Cl (stereo not drawn)	2%	2%	-9	.	.	-1%
COC(=O)[C@@]12CCCCN1[C@H](c1ccc(-c3ccc(Cl)c(Cl)c3)c(OC)c1)[C@@H]1C(=O)N(C)C(=O)[C@@H]12	1%	-25%	41*	-23	-7%	-4%
Cc1c(Cl)cccc1NC(=S)N1CCN(Cc2ccccc2)CC1	?	-25%	-5	-13	-3%	-2%
Nn1cnnc1N/N=C/c1cc(Br)cc(Br)c1O	-1%	25%	-9	-90*	-16%	-6%
CCCCOC(=O)c1ccc(Nc2nc3ccccc3c3nnc(C)n23)cc1	15%	2%	11	.	.	-21%
COC(=O)c1ccc(CN2CCCC(CO)(Cc3ccccc3F)C2)cc1 (stereo not drawn)	?	-3%	-19	-88*	16%	-1%
CCOC(=O)C1CCN(C(=O)COC(=O)c2oc3ccc(OC)cc3c2C)CC1	9%	2%	2	-2	-8%	4%
CCCCn1c(NS(=O)(=O)c2ccc(C)cc2)c(S(=O)(=O)c2ccccc2)c2nc3ccccc3nc21	?	42%	-5	-17	0%	25µM*
Cc1ccc(C(O)(c2ccccc2)c2ccccc2C(C)N(C)C)c(C)c1 (stereo not drawn)	10µM*	?	-1	-5	-7%	0%
Fc1ccc(-n2cc(-c3ccccc3)c3c(NCCc4ccccc4)ncnc32)cc1	7.9µM*	3%	21	.	.	32µM*
CC(C)N(Cc1ccccc1)C(=O)/C=C/c1ccccc1[N+](=O)[O-]	?	0%	-8	-24	10%	.

Screens (PubChem BioAssay)
